Results as given in PubChem BioAssay (NCATS).
Records with an inconclusive call do not appear. Unmarked numbers belong to inactive results. Calls follow the shape of the dose curve; as a rule, active = well fitted curve in the direction sought with a large enough effect; inconclusive = small, poorly fitted or top-dose-only effect, or another doubt; inactive = no such curve, though single readings can be large; an effect the other way counts as inactive or inconclusive. Square brackets hold non-standard residues; d marks the D form. Peptide text beside a SMILES is read from it. Ala(indol-2-yl) = N[C@@H](Cc1cc2ccccc2[nH]1)C(=O)O; Aib = CC(C)(N)C(=O)O

Target: Aldehyde dehydrogenase, mitochondrial (Homo sapiens) (UniProt P05091)
Test: qHTS for Inhibitors of the Aldehyde Dehydrogenase Family (ALDH2) Primary screen (AID 2061308);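 also: plate controls were vehicle for no effect and reference inhibitor for full effect; nearly all actives have a fitted effect of over 55% in size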
Conditions: ALDH2 enzyme inhibition qHTS, 1536-well; series mostly up to 56 µM; activity change, negative = inhibition: at the top concentration

Row | SMILES | activity change, negative = inhibition
1 | C[C@]12CC[C@H]3[C@@H]([C@H](O)CC4=CC(=O)CC[C@@]43C)[C@@H]1CC[C@@H]2O | 0.446%
2 | COC1=CC(=O)O[C@@H](/C=C/c2ccccc2)C1 | 20.3%
3 | CCN1C[C@]2(COC)[C@H](O)C[C@H](OC)[C@]34[C@@H]5C[C@]6(O)[C@H](OC(=O)c7ccccc7)[C@@H]5[C@@](O)([C@H]([C@H](OC)[C@H]23)[C@@H]14)[C@@H](O)[C@@H]6OC | -0.0186%
4 | CC[C@@H]1C[C@H]2CC[C@H](O2)[C@H](C)C(=O)O[C@@H](C)C[C@@H]2CC[C@@H](O2)[C@@H](C)C(=O)O[C@H](C)C[C@H]2CC[C@H](O2)[C@H](C)C(=O)O[C@@H](C)C[C@@H]2CC[C@@H](O2)[C@@H](C)C(=O)O1 | 8.39% [at 16.9 µM]
5 | CCC1=CC2CN3CCc4c([nH]c5ccccc45)[C@@](C(=O)OC)(C2)[C@@H]13 | -4.72%
6 | COc1c(C(C)C)cc2c(c1O)[C@@]1(C(=O)O)CCCC(C)(C)C1CC2 (stereo partly drawn) | 9.07%
7 | C=CC(C)(O)CC/C=C(\C)C(=O)O[C@H]1[C@H](O)[C@@H](CO)O[C@@H](OC(=O)[C@]23CCC(C)(C)CC2C2=CCC4[C@@]5(C)CC[C@H](O[C@@H]6O[C@H](CO[C@@H]7OC[C@H](O)[C@H](O)[C@H]7O[C@@H]7OC[C@@H](O)[C@H](O)[C@H]7O)[C@@H](O)[C@H](O)[C@H]6O)C(C)(C)C5CC[C@@]4(C)[C@]2(C)CC3)[C@@H]1OC1OC(C)C(O[C@@H]2OC[C@@H](O)[C@H](O[C@@H]3OC[C@@H](O)[C@H](O)[C@H]3O)[C@H]2O)C(O)C1O (stereo partly drawn) | 12% [at 11.2 µM]
8 | COC1CC(=O)C23C(=O)NC(CC(C)C)C2C(C)=C(C)C(OO)C3/C=C(\C)CCC(O)C1O (stereo not drawn) | 9.91% [at 28 µM]
9 | CCC(C)(OC(C)=O)C(=O)O[C@H]1[C@H](OC(C)=O)C[C@@H]2[C@@](C)([C@@H]3C[C@H]4C=CO[C@H]4O3)[C@H](C)C[C@H](OC(C)=O)[C@@]2(COC(C)=O)[C@@]12CO2 (stereo partly drawn) | -2.56% [at 16.9 µM]
10 | C[C@]12CC[C@H](O)C[C@@H]1CC[C@@H]1[C@@H]2CC[C@]2(C)[C@@H](C3=CC(=O)OC3)CC[C@]12O | -2.92%
11 | COC1CCCC(C)OC(=O)Cc2cc(O)cc(O)c2C(=O)C1 (stereo not drawn) | 3.3%
12 | COC[C@]12CN(C)C3C4[C@H](OC)[C@H]1C3(C(OC)C[C@H]2O)[C@H]1C[C@@]2(O)[C@H](OC(=O)c3ccccc3)[C@@H]1[C@]4(O)[C@@H](O)[C@@H]2OC (stereo partly drawn) | 9.68%
13 | COC(=O)C1=COC(C)C2CN3CCC4(C(=O)Nc5ccccc54)C3CC12 (stereo not drawn) | 12.2%
14 | C[C@]12CC[C@H](O[C@@H]3O[C@H](CO)[C@@H](O)[C@H](O)[C@H]3O)CC1=CC[C@@H]1C2CC[C@]2(C)[C@@H](C3=CC(=O)OC3)CC[C@]12O (stereo partly drawn) | 7.42% [at 16.9 µM]
15 | CCN1C[C@]2(COC)CC[C@H](O)[C@@]34C5C[C@@H]6[C@@H](OC)C[C@@](OC(C)=O)(C5[C@@H]6OC(C)=O)[C@H]([C@H](OC)C23)[C@@H]14 (stereo partly drawn) | 3.13% [at 28 µM]
16 | CC(=O)OC[C@]12C[C@H](OC(=O)CC(C)C)C(C)=C[C@H]1O[C@@H]1[C@H](O)[C@@H](OC(C)=O)[C@@]2(C)[C@@]12CO2 | 5.81% [at 28 µM]

Target: Retinaldehyde dehydrogenase 3 (Homo sapiens) (UniProt P47895)
Test: qHTS for Inhibitors of the Aldehyde Dehydrogenase Family (ALDH1A3) Primary screen (AID 2061315);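 also: plate controls were DMSO vehicle for no effect and reference inhibitor for full effect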
Conditions: ALDH inhibition qHTS; series mostly up to 56 µM; activity change, negative = inhibition: at the top concentration

Row | SMILES | activity change, negative = inhibition
17 | C=C(C)[C@@]12O[C@@H]1[C@@]1(C)C(=CC2=O)CC[C@@H](OC(C)=O)[C@@H]1C | 15.2%
18 | CO[C@H]1C[C@H](O[C@H]2CC[C@@]3(C)C(=CCC4C3CC[C@]3(C)[C@@H](C5=CC(=O)OC5)CC[C@]43O)C2)O[C@@H](C)[C@@H]1O[C@@H]1O[C@H](CO[C@@H]2O[C@H](CO)[C@@H](O)[C@H](O)[C@H]2O)[C@@H](O)[C@H](O)[C@H]1O (stereo partly drawn) | -8.04% [at 16.9 µM]
19 | C/C1=C/[C@@H](C)C/C=C/[C@H]2[C@@H]3O[C@]3(C)[C@@H](C)[C@H]3[C@H](Cc4c[nH]c5ccccc45)NC(=O)[C@]32C(=O)/C=C\C(=O)[C@@H]1O | 9.32% [at 28 µM]
20 | C=C1[C@@H](C)[C@H]2[C@H](Cc3ccccc3)NC(=O)[C@]23[C@H](OC(C)=O)/C=C/[C@](C)(O)C(=O)[C@@H](C)C/C=C/[C@H]3[C@@H]1O | 4.53%
21 | CC(=O)OC[C@]12C[C@H](OC(C)=O)C(C)=C[C@H]1O[C@@H]1[C@H](O)[C@@H](O)[C@@]2(C)[C@]12CO2 | -21%
22 | COC(=O)N1CCN(C(=O)Cc2ccc(Cl)c(Cl)c2)[C@@H](CN2CCCC2)C1 | -6.65%
23 | C/C=C(\C)C(=O)OC1CC2C(C)(C)OC(=O)CC(OC(C)=O)C2(C)C2CC(OC(=O)C(C)C)C3(C)C(c4ccoc4)CC4OC43C12C (stereo not drawn) | 39.3% [at 16.9 µM]
24 | CC(C)(NC(=O)[C@@H](N)Cc1ccc(O)cc1)C(=O)N[C@@H](Cc1cc2ccccc2[nH]1)C(=O)N[C@@H](Cc1ccccc1)C(=O)O (H-Y[Aib][Ala(indol-2-yl)]F-OH) | -10.2% [at 11.2 µM]
25 | C=C(C)[C@H]1O[C@H]2CC[C@@]3(C)[C@@](O)(CC[C@H]4[C@@H]5OC(C)(C)[C@H]6C[C@@H]7C(=C)Cc8c(Cl)cc9[nH]c(c5c9c8[C@@]76O)[C@@]43C)[C@]23O[C@@H]3[C@H]1O | -9.32% [at 16.9 µM]
26 | C/C=C(\C)C(=O)O[C@H]1[C@H](OC(C)=O)[C@]2(CO)[C@H](O)[C@H](O)[C@]3(C)C(=CCC4[C@@]5(C)CC[C@H](O[C@@H]6O[C@H](C(=O)O)[C@@H](O)[C@H](O[C@@H]7OC[C@H](O)[C@H](O[C@@H]8OC[C@H](O)[C@H](O)[C@H]8O)[C@H]7O)[C@H]6O[C@@H]6O[C@H](CO)[C@@H](O)[C@H](O)[C@H]6O)C(C)(C)C5CC[C@]43C)[C@@H]2CC1(C)C (stereo partly drawn) | 2.55% [at 11.2 µM]
27 | CCC1C2CC3C4N(C)c5ccccc5C45CC(C2C5O)N3C1O (stereo not drawn) | -26.4%
28 | COc1cc(C(=O)O[C@H]2[C@@H]3C=CO[C@@H](O[C@@H]4O[C@H](CO)[C@@H](O)[C@H](O)[C@H]4O)[C@@H]3[C@@]3(CO)O[C@@H]23)ccc1O | -19.8% [at 28 µM]
29 | CC(CCc1ccc(O)cc1)O[C@@H]1O[C@H](CO[C@H]2OC[C@](O)(CO)[C@H]2O)[C@@H](O)[C@H](O)[C@H]1O (stereo partly drawn) | -26.6% [at 28 µM]
30 | COC1CC(O[C@H]2CC[C@@]3(C)C(=CCC4C3C(O)[C@@H](O)[C@]3(C)[C@@H](C(C)=O)CC[C@]43O)C2)OC(C)C1OC1CC(OC)C(OC2OC(C)C(O)C(O)C2O)C(C)O1 (stereo partly drawn) | 3.04% [at 16.9 µM]
31 | COC(=O)C12C(=O)C(C)(O)C(=O)C1(C)C(C)=CC1C34CCC(OC3=O)C(C)(CO)C4CCC12C (stereo not drawn) | -6.2% [at 28 µM]
32 | CC1=CC(=O)[C@@H](O)[C@]2(C)C3[C@@H](O)[C@@H]4OC(=O)[C@@H]([C@H]4C)[C@]3(C)C(=O)C[C@@H]12 (stereo partly drawn) | -23%

Row | SMILES | activity change, negative = inhibition
33 | COC(=O)[C@@]12C(=O)C(C)C(=O)[C@]1(C)C(C)=C[C@H]1[C@]3(C=O)CC[C@H](OC(C)=O)C(C)(C)[C@H]3CC[C@@]12C (stereo partly drawn) | 1.41% [at 28 µM]
34 | CN1C(=O)N(c2ccc(C#N)c(C(F)(F)F)c2)C(=O)[C@@]1(CO)c1ccccc1 | -0.203%
35 | C=CC(C)(C)C12C=C(O)C(=O)N3/C(=C\c4cnc[nH]4)C(=O)NC31N(OC)c1ccccc12 (stereo not drawn) | 41.3% [at 28 µM]
36 | CCCCCCC1C(=O)O[C@H](C)[C@H](NC(=O)c2cccc(NC=O)c2O)C(=O)O[C@@H](C)[C@@H]1OC(=O)CC(C)C (stereo partly drawn) | 6.86%
37 | COc1ccc(CN(C(=O)[C@@H](N)Cc2c(C)cc(C(N)=O)cc2C)[C@@H](C)c2ncc(-c3ccccc3)[nH]2)cc1C(=O)O | -1.25%
38 | C=CCN1CCC2(C)c3cc(O)ccc3C[C@H]1[C@H]2C | -1.6%
39 | COC1CC(O[C@H]2CC[C@]3(C=O)C4CC[C@]5(C)[C@@H](C6=CC(=O)OC6)CC[C@]5(O)[C@@H]4CC[C@@H]3C2)OC(C)C1O[C@@H]1O[C@H](CO)[C@@H](O[C@@H]2O[C@H](CO)[C@@H](O)[C@H](O)[C@H]2O)[C@H](O)[C@H]1O (stereo partly drawn) | -7.05% [at 16.9 µM]
40 | C[C@]12CC[C@H]3[C@@H]([C@H](O)CC4=CC(=O)CC[C@@]43C)[C@@H]1CC[C@@H]2O | -15.1%
41 | COC1=CC(=O)O[C@@H](/C=C/c2ccccc2)C1 | 7.71%
42 | CCN1C[C@]2(COC)[C@H](O)C[C@H](OC)[C@]34[C@@H]5C[C@]6(O)[C@H](OC(=O)c7ccccc7)[C@@H]5[C@@](O)([C@H]([C@H](OC)[C@H]23)[C@@H]14)[C@@H](O)[C@@H]6OC | 7%
43 | CC[C@@H]1C[C@H]2CC[C@H](O2)[C@H](C)C(=O)O[C@@H](C)C[C@@H]2CC[C@@H](O2)[C@@H](C)C(=O)O[C@H](C)C[C@H]2CC[C@H](O2)[C@H](C)C(=O)O[C@@H](C)C[C@@H]2CC[C@@H](O2)[C@@H](C)C(=O)O1 | 12.8% [at 16.9 µM]
44 | CCC1=CC2CN3CCc4c([nH]c5ccccc45)[C@@](C(=O)OC)(C2)[C@@H]13 | 2.34%
45 | COc1c(C(C)C)cc2c(c1O)[C@@]1(C(=O)O)CCCC(C)(C)C1CC2 (stereo partly drawn) | 7.18%
46 | C=CC(C)(O)CC/C=C(\C)C(=O)O[C@H]1[C@H](O)[C@@H](CO)O[C@@H](OC(=O)[C@]23CCC(C)(C)CC2C2=CCC4[C@@]5(C)CC[C@H](O[C@@H]6O[C@H](CO[C@@H]7OC[C@H](O)[C@H](O)[C@H]7O[C@@H]7OC[C@@H](O)[C@H](O)[C@H]7O)[C@@H](O)[C@H](O)[C@H]6O)C(C)(C)C5CC[C@@]4(C)[C@]2(C)CC3)[C@@H]1OC1OC(C)C(O[C@@H]2OC[C@@H](O)[C@H](O[C@@H]3OC[C@@H](O)[C@H](O)[C@H]3O)[C@H]2O)C(O)C1O (stereo partly drawn) | 3.26% [at 11.2 µM]
47 | COC1CC(=O)C23C(=O)NC(CC(C)C)C2C(C)=C(C)C(OO)C3/C=C(\C)CCC(O)C1O (stereo not drawn) | -17.4% [at 28 µM]
48 | CCC(C)(OC(C)=O)C(=O)O[C@H]1[C@H](OC(C)=O)C[C@@H]2[C@@](C)([C@@H]3C[C@H]4C=CO[C@H]4O3)[C@H](C)C[C@H](OC(C)=O)[C@@]2(COC(C)=O)[C@@]12CO2 (stereo partly drawn) | -3.05% [at 16.9 µM]
